MEKK2 WT-MEK5 = raises or lowers MEK5 binding to wildtype human MEKK2 PB1 domain. Q9Y2U5. bead flow cytometry, Alexa488-MEK5 binding to MEKK2 WT; actives lie on both sides. binding response (% of control), % at 10 µM. hit rate 1.1% among 290,000; in the data active = binding response below about 67% or above about 130%
MEKK3 PB1 HTS = raises or lowers MEK5 binding to the human MEKK3 PB1 domain | Q99759 | bead-based flow cytometry, Alexa488-MEK5 binding to MEKK3; actives lie on both sides; 0 = blocked by unlabeled MEK5, 100 = vehicle | binding response (% of control), % at 10 µM | hit rate 1.4% among 290,000 | AID 1529;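 active = binding response more than 3 SD above or below the average of its plate-row segment, actives on both sides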;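 also: Alexa488 bead fluorescence after subtracting the streptavidin-only scavenger bead signal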
GRK2 inh = inhibitors of human GRK2 displacing RNA aptamer; P25098; bead flow cytometry, FAM-aptamer displacement from GRK2; inhibition of aptamer binding, % at 10 µM; hit rate 0.59% among 330,000;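 active = inhibition of aptamer binding above 40%, roughly 3 SD of noise, on plates passing a quality check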;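 also: median bead fluorescence of bound FAM aptamer so fluorescent compounds give negative values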
Target sequence (P25098 whole entry, looked up): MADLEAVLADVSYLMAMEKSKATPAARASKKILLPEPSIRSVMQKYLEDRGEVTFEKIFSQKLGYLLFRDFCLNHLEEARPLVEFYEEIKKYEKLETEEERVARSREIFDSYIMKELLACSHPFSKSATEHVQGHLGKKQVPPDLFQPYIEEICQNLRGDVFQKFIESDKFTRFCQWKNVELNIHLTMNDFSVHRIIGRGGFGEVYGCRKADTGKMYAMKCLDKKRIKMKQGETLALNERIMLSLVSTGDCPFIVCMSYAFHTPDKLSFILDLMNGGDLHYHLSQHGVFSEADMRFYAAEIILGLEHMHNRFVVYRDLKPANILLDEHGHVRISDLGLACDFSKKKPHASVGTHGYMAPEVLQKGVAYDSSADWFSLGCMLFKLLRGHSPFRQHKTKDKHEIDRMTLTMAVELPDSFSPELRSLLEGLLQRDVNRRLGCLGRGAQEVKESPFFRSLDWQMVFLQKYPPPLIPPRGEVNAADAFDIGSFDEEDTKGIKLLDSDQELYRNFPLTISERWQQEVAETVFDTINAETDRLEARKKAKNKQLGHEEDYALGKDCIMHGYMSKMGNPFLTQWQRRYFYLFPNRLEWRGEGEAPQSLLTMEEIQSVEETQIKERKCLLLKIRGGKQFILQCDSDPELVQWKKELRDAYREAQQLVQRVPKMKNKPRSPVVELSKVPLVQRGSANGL
MEKK2mut PB1 HTS = signal of MEK5 binding to mutant human MEKK2 PB1 domain; hit rate 0.35% among 290,000; bead flow cytometry, Alexa488-MEK5 binding to MEKK2 mutant; percent response, % at 10 µM; in the data active = percent response above about 24%, passing the limit was not always enough
MEKK2wt confirm = raises or lowers MEK5 binding to wildtype human MEKK2, retest; shares compounds with MEKK3 PB1 HTS; bead flow cytometry, Alexa488-MEK5 binding to MEKK2 WT; actives lie on both sides; binding response (% of control), % at 10 µM; hit rate 2.4% among 5,900; in the data active = binding response below about 16% or above about 210%; inactive = in between
MEKK2mut confirm = signal of MEK5 binding to mutant human MEKK2, retest; shares compounds with MEKK3 PB1 HTS; bead flow cytometry, Alexa488-MEK5 binding to MEKK2 mutant; percent response, % at 10 µM; hit rate 2% among 5,900; in the data active = percent response mostly above about 71%, no sharp cut-off; inactive = mostly below about 38%;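 also: higher means compound restores mutant binding toward wildtype level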
MEKK3-MEK5 inh = confirmation of inhibitors of MEK5 binding to human MEKK3; shares compounds with MEKK3 PB1 HTS; bead flow cytometry, Alexa488-MEK5 binding to MEKK3; hits give low values; binding response (% of control), % at 10 µM; hit rate 1.8% among 5,900;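 active = binding response below 72% of control, or above a set upper limit, though filed actives all read lower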;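 also: lower values mean stronger disruption of MEK5 binding to MEKK3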
A number is an active result; 0 = inactive; - = no result shown; [ ] = another dose, or the depositor's remark. A selection: hits, their analogues and other compounds. The true share with any hit is near 2.5%.

SMILES	MEKK2 WT-MEK5	MEKK3 PB1 HTS	GRK2 inh	MEKK2mut PB1 HTS	MEKK2wt confirm	MEKK2mut confirm	MEKK3-MEK5 inh
CC(C)n1c(O)c(/C=C2\C=Nc3ccccc32)sc1=Nc1ccccc1	22[inhibitor]	13[inhibitor]	0	0	0	0	0
CCCCNC(=O)[C@@H]1CC=C[C@@H]2CCN(C3CC3)C(=O)[C@@H]21	0	0	0	0	-	-	-
COc1ccc(-n2nc(C(=O)NCC(=O)N(C)Cc3ccccc3)c3ccccc3c2=O)cc1OC	0	0	0	0	-	-	-
O=C(CNc1ccccc1Cl)Nc1cc(S(=O)(=O)N2CCOCC2)ccc1Cl	-	-	0	-	-	-	-
COc1cccc(F)c1C(C[N+](=O)[O-])c1c(N)n(C)c(=O)n(C)c1=O (stereo not drawn)	0	0	0	0	-	-	-
COc1ccc(C2=NN(CC(=O)NCc3ccco3)C(=O)CC2)cc1	0	130	0	0	0	0	0
C#CCOCCOCCOCCNc1nc(N2CCN(C(=O)[C@H]([C@@H](C)CC)n3cc([C@@H](N)CC(C)C)nn3)CC2)nc(N2CCN(C(=O)[C@H](Cc3cc4ccccc4[nH]3)n3cc([C@@H](N)Cc4ccc(O)cc4)nn3)CC2)n1	270	0	0	128	226	0	0
Cc1ccc(N(CC(=O)NCCSc2nc3ccccc3s2)S(=O)(=O)c2ccccc2)c(C)c1	0	150.0	0	0	0	0	0
COc1ccc(CN2CCN(C(=O)C3CCN(S(=O)(=O)c4cccs4)CC3)CC2)c(OC)c1OC	1.0[inhibitor]	1.0[inhibitor]	0	0	0	0	0
Cc1ccc2nc(N(CCCN(C)C)C(=O)CN3C(=O)c4ccccc4C3=O)sc2c1	0	0	0	0	-	-	-
CCCCCCC(C)OC(=O)Nc1cccc2ccccc12 (stereo not drawn)	0	70[inhibitor]	0	0	0	0	0
O=C(O)C1Nc2c(O)cccc2C2C=CCC12 (stereo not drawn)	0	0	0	0	-	-	-
O=C(Nc1ccc2c(c1)OCO2)C1CC(=O)N(c2cccc(Cl)c2)C1 (stereo not drawn)	0	0	0	0	-	-	-
CCCCC(=O)N(c1ccc(C(=O)O)cc1)c1nc(-c2ccc(Cl)cc2)c(CC)s1	3.0[inhibitor]	3.0[inhibitor]	0	0	0	0	0
O=C(/C=C\c1cn(-c2ccccc2)nc1-c1ccccc1)Nc1nccs1	0	140.0	0	0	0	0	0
CC(C)c1ccc(NC(=O)CSc2ncccc2C(=O)Oc2cccc([N+](=O)[O-])c2)cc1	0	148	0	0	0	0	0
Cc1ccc(S(=O)(=O)N2CCC(C(=O)Nc3ccccc3N3CCCC3)CC2)cc1C	-	-	0	-	-	-	-
CN(C(=S)Nc1ccc(SC(F)F)cc1)c1ccc(O)cc1	0	133	0	0	0	0	0
Cc1cc(C)c(C(=O)N(CCN(C)C)CC2CCCN(Cc3ccccc3F)C2)o1 (stereo not drawn)	0	0	0	0	-	-	-
Cc1ccc(OCc2nnc(SCc3cc(=O)[nH]c4ccccc34)o2)cc1	0	0	0	0	-	-	-
Cn1c(=O)c(NC2CCCCC2)c2c3c(cccc31)C(=O)c1ccccc1-2	37.0[inhibitor]	0	-	0	0	0	0
Cc1cc(C)cc(N(CCC#N)C(=O)CSc2ncnc3sccc23)c1	-	-	0	-	-	-	-
O=S1(=O)CC(O)C(NCc2ccco2)C1 (stereo not drawn)	0	75[inhibitor]	0	0	0	0	0
CC(=N\NC(=O)c1ccc([N+](=O)[O-])cc1)/C(=N/O)C(=O)Nc1ccccc1	0	0	0	0	-	-	-
CCSc1ncnc2sc(C)c(C)c12	0	53[inhibitor]	0	0	0	0	0
SMILES	MEKK2 WT-MEK5	MEKK3 PB1 HTS	GRK2 inh	MEKK2mut PB1 HTS	MEKK2wt confirm	MEKK2mut confirm	MEKK3-MEK5 inh
O=C(CC1C(=O)NCCN1Cc1ccccc1C(F)(F)F)NC1CCCCCC1 (stereo not drawn)	0	0	0	0	-	-	-
Cc1c(C(=O)NC2CCCc3ccccc32)oc2ccc(S(=O)(=O)N3CCCC3)cc12 (stereo not drawn)	0	0	0	0	-	-	-
Nn1cnnc1N/N=C\c1ccc(-c2ccccc2[N+](=O)[O-])o1	0	156.0	-	0	0	0	0
S=C(Nc1ccc(Br)cc1)N1CCCC1	0	131	0	0	0	0	0
CC1=NN(c2ccccc2)C(=O)/C1=C/C=C/c1ccccc1	0	129.0	0	0	0	0	0
O=C(CN1C(=O)/C(=C\C=C\c2ccccc2)SC1=S)Nc1ccc(F)cc1	0	0	0	0	-	-	-
CCOC(=O)c1ccc(-n2c(CCC(=O)O)ccc2-c2ccc(F)cc2)cc1	0	0	0	0	-	-	-
COc1ccccc1CNC(=O)c1cn(C)c2ccc(S(=O)(=O)N3CCCCC3)cc2c1=O	0	0	0	192	0	0	0
Cc1ccccc1NC(=O)CSc1nc(=O)n(CCN2CCOCC2)c2c1CCCC2	-	-	0	-	-	-	-
CCCCc1ccc(NC(=O)N[C@@H](CC(C)C)C(=O)O)cc1	0	2.0[inhibitor]	0	0	0	0	0
COc1ccc(CC(=O)Oc2cc(C)ccc2C)cc1	0	0	0	0	-	-	-
Cc1nnsc1C(=O)NNS(=O)(=O)c1ccccc1	0	0	0	0	-	-	-
COc1ccc(N2C(=O)CC(Sc3ncn[nH]3)C2=O)c(OC)c1 (stereo not drawn)	0	122	0	0	0	0	0
Cc1nn(CC(=O)N2CCOCC2)c(=O)c2nn(-c3ccccc3)c(C)c12	0	0	0	0	-	-	-
CCN(CCO)Cc1csc2cccc(Br)c12	-	-	0	-	-	-	-
Cc1cc(C(=O)NNC(=S)NCC(C)C)cs1	0	75[inhibitor]	0	0	0	0	0
COc1ccc(N(CC(=O)N/N=C/c2ccc(N(C)C)cc2)S(=O)(=O)c2ccccc2)cc1	0	0	0	0	-	-	-
O=C(Cn1cnc2c(nnn2Cc2ccc(Cl)cc2)c1=O)N1CCCc2ccccc21	0	69.0[inhibitor]	0	0	0	0	0
Cc1ccc(S(=O)(=O)Oc2ccccc2/C=N/N=C(N)N)cc1	149	0	0	0	0	0	0
CSCC[C@H](NC(=O)[C@H](Cc1ccccc1)n1c(=O)[nH]c2ccccc2c1=O)C(=O)NCC1CCC(C(=O)O)CC1 (stereo partly drawn)	0	0	0	0	-	-	-
CCCCCCCNC(=O)C1(CC2CC(c3ccc(Cl)cc3)=NO2)CCN(C(=O)Cc2ccc(F)cc2)CC1 (stereo not drawn)	0	0	0	0	-	-	-

Screening results from PubChem BioAssay.
